The nature of assay [1]: qHTS assay for small molecule agonists of the p53 signaling pathway (AID 651631; calls by dose curve; also: nearly all actives have a fitted effect of over 15% in size; also: potency is read from the fitted curve at half-maximal effect). The method in brief:
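HCT-116 cells carrying a stable p53 response element–beta-lactamase reporter were plated, rested 5 h at 37 °C, then exposed to compound in DMSO for 16 h at 37 °C; reporter activity was read as FRET substrate fluorescence after 2 h at room temperature.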

A short description of assay [2]: qHTS assay for small molecule agonists of the p53 signaling pathway - cell viability (AID 651633; calls by dose curve; also: nearly all actives have a fitted effect of over 30% in size; also: potency is read from the fitted curve at half-maximal effect; as to activity change, negative = cytotoxicity: series mostly up to about 83 µM). In a few lines:
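p53RE-bla cells were treated with compound for 16 hours at 37 C. Cytotoxicity was then measured as CellTiter-Glo luminescence after 30 min at room temperature.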

A short description of assay [3]: qHTS assay for small molecules that induce genotoxicity in human embryonic kidney cells expressing luciferase-tagged ATAD5 - cell viability (AID 651634; calls by dose curve; also: nearly all actives have a fitted effect of over 25% in size; also: potency is read from the fitted curve at half-maximal effect). In a few lines:
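15.5 hr compound or vehicle exposure of HEK293T cells expressing luciferase-tagged ATAD5 at 37C; live-cell protease activity is read by fluorescence after 30 min of CellTiter-Fluor.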

Assay [4] is described as follows: qHTS assay to test for compound auto fluorescence at 590 nm (red) in HepG2 cells (AID 720674). In a few lines:
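HepG2 cells, 2,000 per well in MEM with 10% FBS, attached overnight at 37 C, then got 23 nL compound or DMSO. After 1 hr at 37 C, 5% CO2, red fluorescence was read at 540/590 nm against Rose Bengal sodium as reference.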

Assay [5] is described as follows: qHTS assay to test for compound auto fluorescence at 535 nm (green) in HepG2 cells (AID 720675).
Assay [6] in a line: qHTS assay to test for compound auto fluorescence at 590 nm (red) in HEK293 cells (AID 720679). The method in brief: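 Using HEK293 cells at 2,000 per well, the screen added 23 nL of each compound after cell attachment and incubated overnight (37C, 5% CO2). The plate reader then captured red-label fluorescence, Ex/Em 540/590nm.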
The nature of assay [7]: qHTS assay for small molecules that induce genotoxicity in human embryonic kidney cells expressing luciferase-tagged ATAD5 (AID 651632). Also: nearly all actives have a fitted effect of over 15% in size. In a few lines:
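Concentration-response screen for ATAD5 upregulation in HEK293T luciferase reporter cells; 16 hr treatment at 37C, then luminescence after 30 min with Amplite at room temperature.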

A short description of assay [8]: qHTS assay for small molecule disruptors of the mitochondrial membrane potential - cell viability (AID 720634; calls by dose curve; also: nearly all actives have a fitted effect of over 20% in size; also: potency is read from the fitted curve at half-maximal effect;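 as to activity change, negative = cytotoxicity: human HepG2 liver cancer cells; series mostly up to about 83 µM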). The method in brief: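 In this qHTS format, HepG2 cells plated overnight were pinned with compound, incubated 1 hr, and assayed for ATP luminescence with CellTiter-Glo after m-MPI dye addition.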
Assay [9] can be described thus: qHTS assay to test for compound auto fluorescence at 460 nm (blue) in HEK293 cells (AID 720678). The method in brief: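 Measured: blue fluorescence (Ex 405/Em 460 nm) of compound-treated HEK293 cells, incubated overnight at 37C with 5% CO2 and scaled to triamterene equivalents.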
Assay [10] can be described thus: qHTS assay for small molecule disruptors of the mitochondrial membrane potential (AID 720635). Also: potency is read from the fitted curve at half-maximal effect. In a few lines:
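HepG2 cells exposed to compound 1 hr at 37C, then Mito-MPS dye 30 min. Ratio read of aggregate (540/590 nm) versus monomer (490/535 nm) fluorescence.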

Values without a mark were called inactive. Inconclusive results are not listed. Active and inactive are the calls of the source. Unless noted, calls follow the shape of the dose curve; as a rule, active = well fitted curve in the direction sought with a large enough effect in the repeat runs; inconclusive = weak or mixed curves; inactive = no such curve, though single readings can be large; an effect the other way counts as inactive or inconclusive.
% is scaled to controls: 0 for no effect and ±100 for the full control effect.

As to `CCC(C)O` (centres undefined), the Potency entry in assay [1], in assay [2], in [3], in assay [4], in assay [5] and in [6] was “inactive” each time.

Regarding `c1cc(CCCc2ccncc2)ccn1`, the Potency result in assay [7], in [2], in [3], in assay [8], in assay [4] and in assay [5] was “inactive” each time. In addition, in assay [6], the Potency entry is “inactive”. For the same compound, the call in assay [9] was inactive.

As for `CCCCCCCCCCCCN1CCCCCC1=O`, the Potency result in [7], in assay [4], in assay [5] and in [6] was “inactive” in each case. In addition, the Potency in [2] was 15.4 µM (active); in [3], 61.1 µM (active); in assay [8] it was 27.3 µM (active); in assay [10] it was 27.3 µM (active). Also, in assay [9], the result was inactive.

For the compound `CC(C)(CO)[N+](=O)[O-]`, the Potency result in assay [7], in [2], in assay [3], in [8], in [4] and in [5] was “inactive” each time. For the same compound, the Potency entry in assay [6] was “inactive”. In addition, the compound was classed as inactive in assay [9].

As for `C[Si](C)(CCCN)O[Si](C)(C)CCCN`, the Potency entry in assay [7], in assay [2], in [3], in assay [8], in [4] and in assay [5] was “inactive” in each case. In addition, the Potency result in [6] was “inactive”. Moreover, in assay [9], the call was inactive.

Take `Brc1c2ccccc2c(Br)c2ccccc12`: the activation in [7] is 1.86% [at 8.08 µM]. The activity change, negative = cytotoxicity in assay [2] was 12.3% [at 8.08 µM]; in [8], -7.1% [at 8.08 µM]. Moreover, the activity, negative = cytotoxicity in assay [3] was 21.9% [at 8.08 µM]. For the same compound, the fluorescence, relative to Rose Bengal in assay [4] was 0.105% [at 3.72 µM]. In addition, the fluorescence, % of triamterene in assay [9] is 0.364% [at 3.72 µM]. In addition, the fluorescence, % of fluorescent control in assay [6] was -0.0447% [at 3.72 µM].

As to `CCCn1cnc2c1c(=O)n(CCCCC(C)=O)c(=O)n2C`, the Potency result in [1], in [2], in [3], in [8], in [10] and in assay [4] was “inactive” in each case. Moreover, the Potency result in assay [6] was “inactive”. In addition, the compound was called inactive in assay [9].

Consider `C=C(C)C(=O)OCC`, for which the Potency result in assay [7], in assay [2], in assay [3], in assay [8], in assay [10] and in assay [4] was “inactive” in each case. The Potency entry in [5] and in [6] was “inactive” in each case. For the same compound, the compound was classed as inactive in assay [9].

Take `CC(C)(COC(=O)c1ccccc1)COC(=O)c1ccccc1`: the Potency entry in assay [7], in assay [2], in [3], in assay [8], in [4] and in assay [5] was “inactive” throughout. In assay [6], the Potency entry was “inactive”. The compound was classed as inactive in assay [9].

With `NC(N)=NCCC[C@H](N)C(=O)O`, the Potency entry in [7], in assay [2], in [3], in assay [8], in assay [10] and in assay [4] was “inactive” each time. Also, the Potency result in assay [5] and in assay [6] was “inactive” each time. Besides, in [9], the result was inactive.

For `CN(Cc1ccc(C(C)(C)C)cc1)Cc1cccc2ccccc12`, the Potency result in assay [7], in [3], in [8], in assay [10], in assay [4] and in assay [6] was “inactive” in each case. In assay [2], the Potency was 23.7 µM (active). Moreover, the compound was called inactive in assay [9].

For the compound `O=C(OCCc1ccccc1)c1ccccc1`, the Potency entry in assay [1], in assay [2], in [3], in assay [10], in [5] and in [6] was “inactive” each time. The compound was classed as inactive in assay [9].

As to `CCCCO`, the Potency entry in assay [1], in assay [2], in [3], in assay [8], in assay [10] and in [4] was “inactive” in each case. The Potency entry in assay [5] and in assay [6] was “inactive” throughout. The outcome in [9] was inactive.

As for `O=C(Nc1ccc(S(=O)(=O)N2CCOCC2)cc1)c1cc(Cl)ccc1NS(=O)(=O)c1ccc(Cl)s1`, the Potency in [1] is 26.6 µM (active). The Potency entry in assay [7], in [4], in assay [5] and in [6] was “inactive” each time. Besides, the outcome in [9] was inactive.

As for `CCN(CC)CCOC(=O)C(c1ccccc1)C1CCCCC1` (centres undefined), the Potency result in assay [7], in assay [2], in assay [3], in assay [8], in assay [4] and in assay [5] was “inactive” in each case. In [6], the Potency entry is “inactive”. Further, in [9], the result was inactive.

Turning to `CCOc1ccc(O)cc1`, the Potency entry in assay [1], in assay [2], in [3], in assay [8], in assay [10] and in [4] was “inactive” throughout. Further, the Potency result in assay [5] and in assay [6] was “inactive” in each case. In addition, the compound was called inactive in [9].

In the case of `COCC(C)OC(C)=O` (centres undefined), the Potency result in assay [7], in assay [2], in assay [3], in [8], in [10] and in assay [4] was “inactive” in each case. The Potency entry in assay [5] and in [6] was “inactive” throughout. For the same compound, in assay [9], the result was inactive.

For the compound `CC(=O)c1cccc([N+](=O)[O-])c1`, the Potency entry in [1], in [8], in assay [10], in assay [4], in assay [5] and in assay [6] was “inactive” each time. The result in assay [9] was inactive.

On to `Cc1cc(N)c2cc(NC(=O)Nc3ccc4nc(C)cc(N)c4c3)ccc2n1`, for which the Potency entry in [1], in [4], in assay [5] and in [6] was “inactive” each time. Besides, in assay [10], the Potency is 22.1 µM (active). In addition, the compound was classed as inactive in [9].

(Values after PubChem BioAssay (Tox21).)
